# Screening results (PubChem BioAssay)
# This is a sample that favours compounds with a hit; in the whole collection about 3.6% have one here.
# NPSR antag = antagonists of human neuropeptide S receptor cAMP signaling; CHO-NPSR cells, cAMP TR-FRET, antagonist mode; Potency, µM (highest dose often 38.3 µM), hits mostly inhibitors; 220,000 compounds, 1% hits; AID 1461; note: nearly all actives have a fitted effect of over 50% in size
# GCN5L2 inh = inhibitors of human GCN5L2 histone acetyltransferase; Q92830; GCN5L2 HAT assay, ThioGlo1 CoA-SH fluorescence; Potency, µM (doses to about 58.9 µM), most hits filed as inhibitors; 390,000 compounds, 0.21% hits; AID 504327
# Target sequence (Q92830 whole entry, looked up): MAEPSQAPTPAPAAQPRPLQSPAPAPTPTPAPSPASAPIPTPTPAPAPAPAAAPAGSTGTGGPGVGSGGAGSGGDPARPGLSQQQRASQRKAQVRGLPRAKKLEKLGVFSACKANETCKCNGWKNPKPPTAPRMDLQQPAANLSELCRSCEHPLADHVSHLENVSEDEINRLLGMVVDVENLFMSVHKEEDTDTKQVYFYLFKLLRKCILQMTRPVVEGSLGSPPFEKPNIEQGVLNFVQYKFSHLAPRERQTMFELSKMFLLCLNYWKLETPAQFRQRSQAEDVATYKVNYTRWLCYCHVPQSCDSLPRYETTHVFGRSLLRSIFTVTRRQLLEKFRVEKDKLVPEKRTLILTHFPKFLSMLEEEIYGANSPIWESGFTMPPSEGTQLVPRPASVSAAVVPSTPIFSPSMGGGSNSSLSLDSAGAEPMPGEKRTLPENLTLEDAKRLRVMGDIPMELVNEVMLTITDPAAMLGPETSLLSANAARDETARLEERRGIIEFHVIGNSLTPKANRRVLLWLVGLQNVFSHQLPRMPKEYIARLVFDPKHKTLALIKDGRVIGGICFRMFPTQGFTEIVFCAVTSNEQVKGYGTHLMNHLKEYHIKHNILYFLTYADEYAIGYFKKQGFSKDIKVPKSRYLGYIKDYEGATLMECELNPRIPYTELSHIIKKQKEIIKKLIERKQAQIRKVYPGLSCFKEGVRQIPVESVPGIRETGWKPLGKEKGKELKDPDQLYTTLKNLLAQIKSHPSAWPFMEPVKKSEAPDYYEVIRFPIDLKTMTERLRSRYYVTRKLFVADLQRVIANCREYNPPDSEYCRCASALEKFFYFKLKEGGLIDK
#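 Compounds, pin-transferred from DMSO stocks, meet 20nM GCN5L2 for 15 min before the reaction begins with H3(1-25) peptide (75uM) and acetyl-CoA (70uM). Thiol-reactive ThioGlo1 reports CoA release over 20 min at room temperature.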
# JMJD2E inh = blocks human JMJD2E demethylase activity; Potency, µM (highest dose often 57.1 µM), hits mostly inhibitors; 230,000 compounds, 1.6% hits; B2RXH2; JMJD2E catalytic domain, FDH-coupled NADH fluorescence (FDH is formaldehyde dehydrogenase); note: nearly all actives have a fitted effect of over 50% in size
# IMPase Li inh = cell-permeable IMPase inhibitors with lithium potentiation. CHO-M1 cells, IP1 TR-FRET (IP-One), carbachol + lithium. Potency, µM (highest dose often 59.4 µM), most hits filed as inhibitors. 210,000 compounds, 0.35% hits;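 note: IP1 builds up when IMPase is blocked and the TR-FRET signal falls; nearly all actives have a fitted effect of over 50% in size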
#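 Lithium-sensitised IP1 accumulation assay; M1-expressing CHO cells treated 30 min at 37C with compound. Competitive antibody detection by time-resolved FRET followed a 10 min room-temperature lysis step.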
# Epigenetic derep = derepresses silenced GFP reporter in murine cells | murine LDR cells, GFP reporter derepression, 30 h | Potency, µM (titrated, usually from 53.9 µM), hits mostly activators | 280,000 compounds, 0.2% hits; note: nearly all actives have a fitted effect of over 60% in size
#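 In this reporter-derepression format, murine cells bearing a silenced integrated CMV-GFP locus incubate with test compound (30 h, 37 C), then are washed and imaged; fluorescent objects of 20–120 um count as induced cells.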
# Sfp inh = inhibitors of Bacillus subtilis Sfp phosphopantetheinyl transferase. Q9F4F7. Biochemical Sfp PPTase activity, qHTS. Potency, µM, usual class: inhibitors. 310,000 compounds, 3.5% hits;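 note: the enzyme is Sfp with the accession as filed and its product quenches rhodamine fluorescence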
#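 Step 1, compound plus 15 nM Sfp-PPTase, 15 min, room temperature. Step 2, add rhodamine-CoA (5 uM) and BHQ-2-YbbR (12.5 uM). Step 3, read 525/598 nm fluorescence at 0 and 30 min.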
# Hits are given with their value; i = inactive; ? = inconclusive; nt = no result given; ! = a repeat was not active; [ ] = remark or other dose. Unless noted, calls come from the whole dose curve; as a rule, active = well fitted curve in the direction sought with a large enough effect; inconclusive = small, poorly fitted or top-dose-only effect, or another doubt; inactive = no such curve, though single readings can be large; an effect the other way counts as inactive or inconclusive.
SMILES,NPSR antag,GCN5L2 inh,JMJD2E inh,IMPase Li inh,Epigenetic derep,Sfp inh
CC(C(=O)NCc1cccc(Br)c1)n1ncn2cccc2c1=O (stereo unspecified),nt,i,nt,nt,i,nt
CCCCCCCCCn1c2c(c(=N)c3c1CCC3)CCC2,7.94µM,i,i,i,i,i
CCC(Sc1nnc(-c2ccc(OC)cc2)c(-c2ccc(OC)cc2)n1)C(=O)Nc1cccc(OC)c1 (stereo unspecified),nt,i,nt,nt,i,nt
Cc1cccc(-c2noc(CNC(=O)c3ccoc3C)n2)c1,nt,i,nt,nt,nt,32µM
CC(C)=CCC1=C(OCC(=O)O)C(=O)c2ccccc2C1=O,i,i,14µM,i,i,?
CCN(CC)CCCN1C(=O)C(O)=C(C(=O)c2cc3ccccc3o2)C1c1ccccn1 (stereo unspecified),?,i,i,13µM,i,i
CC1=CC(=O)OC1Cc1ccc2ccccc2n1 (stereo unspecified),nt,nt,?,i,i,i
CSc1ccccc1OCc1cc(C(=O)N(C)Cc2ccc(C)o2)no1,nt,i,nt,nt,nt,20µM
O=C(N/N=C/c1ccc(N2CCOCC2)o1)c1cccc(C(F)(F)F)c1,?,i,i,i,?,3.55µM
CCOCC(=O)Nc1nnc(COc2ccc(Cl)cc2)s1,i[7.67 µM],i,i,i,i,28µM
O=C(O)C1CCC(Cn2c(SCc3cc(=O)n4cc(Br)ccc4n3)nc3ccsc3c2=O)CC1 (stereo unspecified),7.94µM,i,i,10µM,i,i
O=c1oc2ccc(Cl)cc2nc1/C=C(\O)c1ccco1,i,i,?,nt,?,?
Clc1ccc(CNc2nc(CN3CCOCC3)nc3scc(-c4ccccc4)c23)cc1,i,i,i,i,i,56µM
Cc1ccc(SCc2cc(=O)[nH]c(Nc3nc(C)c4ccc(C)cc4n3)n2)cc1,i,i,i,i,i,i
CC(CN1c2ccccc2Sc2ccccc21)N(C)C (stereo unspecified),i,i,i,i,i,50µM!
Cc1ccc(-n2ncc3c(=O)n(CC(N)=O)cnc32)cc1C,nt,3.98µM,nt,nt,nt,i
CCCn1c(-c2ccc(F)cc2)nc2c(NCCCCN(C)C)nc(C)nc21,nt,nt,?,i,i,i
O=C(CN1CCN(S(=O)(=O)c2ccc(F)cc2)CC1)c1ccc(O)c(O)c1,i,i,4.5µM,i,i,18µM
N#C/C(=C\c1ccncc1)c1nc2ccccc2o1,i,i,?,nt,i,?
N#Cc1cccc(NC(=O)CSc2ccc3c4c(cccc24)C(=O)c2ccccc2-3)c1,i,i,i,?,5.01µM,i
Cc1ccc(SCC(Cc2ccccc2)N2CCN(C)CCC2=O)cc1 (stereo unspecified),nt,nt,nt,nt,nt,i
O=C(Nc1ccc2c(c1)ncn2-c1ccccc1)c1ccco1,i,i,i,i,i,31.6µM
Cc1c(C)c2cc3c(c(C)c2oc1=O)OCN(CCc1ccc(F)cc1)C3,nt,i,nt,nt,i,nt
COC(=O)c1c(-c2cccc(OC)c2)csc1N,i,i,i,i,i,56µM
CN(Cc1cn(-c2ccccc2)nc1-c1ccc2c(c1)OCO2)Cc1nccn1C,i,i,i,i,i,79µM
SMILES,NPSR antag,GCN5L2 inh,JMJD2E inh,IMPase Li inh,Epigenetic derep,Sfp inh
COc1cc2ccccc2cc1C(=O)N(CCN(C)C)c1nc2ccc(C)cc2s1,nt,i,nt,nt,nt,79.4µM
[O-][n+]1ccccc1SSc1cccc[n+]1[O-],nt,14µM,nt,nt,nt,0.71µM
CCCOC(=O)Nc1sc2c(c1C(N)=O)CCCC2,i,i,i,i,i,i
CCOc1ccc(NC(=O)Cn2c(=O)n(Cc3ccccc3)c(=O)c3c4c(sc32)CN(C(C)=O)CC4)cc1,nt,i,nt,nt,i,nt
OCC1OC(/C=C\c2ccccc2)C=CC1Oc1ccc2c(c1)OCO2 (stereo unspecified),nt,nt,nt,nt,i[10.1 µM],i
COc1ccc([C@]23Cc4cc(OC)c(OC)cc4C(O2)c2c(cc(C)oc2=O)O3)cc1,nt,i[12.7 µM],nt,nt,nt,i
COc1ccc(-n2c(=O)cnc3cnc(N4CCN(C)CC4)nc32)cc1,nt,i,nt,i,nt,i
CN(C)c1ccc(-c2nn3c(-c4ccc(Cl)cc4Cl)nnc3s2)cc1,i,i,i,i,i,i
Cc1nc(NC2CCCCC2)c2nc(-c3ccccc3)n(CCCN3CCCCC3C)c2n1 (stereo unspecified),nt,nt,?,i,i,i
O=C(N/N=C/C=C\c1ccco1)c1ccccn1,i,i,?,nt,?,20µM
Cc1ccc2nc(/C(C#N)=C\c3ccc([N+](=O)[O-])o3)[nH]c2c1,10µM,i,i,i,1µM,i
COc1ccc2[nH]cc(CCO)c2c1,nt,i,nt,i,i,i
O=c1cc(N2CCCCC2)c(-c2ccccc2)nn1Cc1cccc(Cl)c1,?,i,i,i,i,35µM
CCCCCCC1NC(C(=O)O)CS1 (stereo unspecified),i,i,i,i,i,44.7µM
O=C1CCCC=C1[C@@H](O)C1CCCCC1,nt,nt,nt,nt,i[10.1 µM],i
COc1ccc(-c2ccc3c(N)c(C(=O)NCc4ccc(Cl)cc4)sc3n2)cc1,nt,20µM,nt,nt,i,nt
Cc1ccc(N(CC(=O)NCCSCc2ccco2)S(=O)(=O)c2ccc(F)cc2)cc1,i,i,i,i,i,i
O=C(N/N=C/c1ccccc1)c1cc(=O)[nH]c2ccccc12,i,i,i,i,i,i
COc1ccc(NC(=O)CSc2nnc(C)c3ccccc23)cc1,nt,i,nt,nt,nt,i
CCN(CC)S(=O)(=O)c1cc([N+](=O)[O-])ccc1NNC(=O)Nc1ccc(Cl)c(Cl)c1,10µM,i,i,i,i,?
Cc1ccsc1/C=N/n1c(-c2cc(-c3ccccc3)n[nH]2)n[nH]c1=S,?,i,i,nt,i,70.8µM
CCN1CCN(C(=S)c2ccc(Cl)c(Cl)c2)CC1,i,i,i,i,i,16µM
COc1ccc(C2CC(c3cccs3)=NN2c2nc(-c3ccccc3)cs2)cc1OC (stereo unspecified),i,i,i,i,i,44.7µM
COCCn1c(=O)c(CCc2ccccc2)nc2cnc(N(C)C)nc21,nt,i,nt,i,nt,i
N#C/C(=C\c1ccc(-c2ccc(F)cc2F)o1)c1nc2ccccc2[nH]1,nt,i,nt,nt,7.9µM,nt
Cc1cc(N=Cc2c(O)ccc3ccccc23)no1,i,i,i,nt,i,i
COc1cc(C(=S)N2CCCC2)ccc1OCC(N)=O,nt,i,nt,nt,nt,i
Cc1ccc(-c2n[nH]c(=S)n2/N=C\c2ccco2)cc1,i,i,i,i,i,?
COCCCN1C(=O)C(=O)/C(=C(/O)c2ccc(OC(C)C)cc2)C1c1cccnc1 (stereo unspecified),?,i,i,11µM,i,i
